Bioassay records (PubChem BioAssay)
Most compounds without a hit are left out; they make up all but 12% or so of the library.
G9a inh: qHTS Assay for Inhibitors of Histone Lysine Methyltransferase G9a. Histone-lysine N-methyltransferase EHMT2 (Homo sapiens), Q96KQ7. 350,000 tested, 8.8% active. AID 504332, 2011. Potency, µM (highest dose often 102 µM), for inactives: top-dose activity, negative = inhibition, most hits filed as inhibitors. G9a H3K9 monomethylation, AlphaScreen, 2 h; also: % is scaled to controls: 0 for no effect and ±100 for the full control effect; nearly all actives have a fitted effect of over 75% in size
Target sequence (Q96KQ7 913-1193 limits assumed): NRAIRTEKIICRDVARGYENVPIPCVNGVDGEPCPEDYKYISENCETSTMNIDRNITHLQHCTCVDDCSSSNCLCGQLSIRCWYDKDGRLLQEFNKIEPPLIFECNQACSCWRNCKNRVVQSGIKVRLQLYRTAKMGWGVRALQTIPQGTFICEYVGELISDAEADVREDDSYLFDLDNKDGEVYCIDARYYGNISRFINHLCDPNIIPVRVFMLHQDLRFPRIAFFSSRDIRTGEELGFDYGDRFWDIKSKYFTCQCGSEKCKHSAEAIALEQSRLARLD
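Enzyme 20 nM + cpd, 15 min RT; add b-H3K9 pep 500 nM / SAM 20 uM; 2 h RT; anti-H3K9me1 Ab 0.5 ug/mL + SA donor / anti-rabbit acceptor beads 20 ug/mL each, 10 min; AlphaScreen read.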
JMJD2A Tudor inh: qHTS Assay for Inhibitors of JMJD2A-Tudor Domain. AlphaScreen JMJD2A-Tudor / H3K4me3 peptide binding. 390,000 tested, 4.4% active. Potency, µM (series often up to 114 µM), without a hit: at the highest dose activity change, negative = inhibition, hits mostly inhibitors; also: % is scaled to controls: 0 for no effect and ±100 for the full control effect; nearly all actives have a fitted effect of over 50% in size
Sfp PPTase inh: qHTS Assay for Inhibitors of Bacillus subtilis Sfp phosphopantetheinyl transferase (PPTase). Biochemical Sfp PPTase activity, qHTS. Potency, µM, without a hit: largest response in the series, negative = inhibition, most hits filed as inhibitors. 310,000 tested, 3.5% active. AID 1490, 2009;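 also: the enzyme is Sfp with the accession as filed and its product quenches rhodamine fluorescence; 0% = enzyme reaction without inhibitor and -100% = no enzyme wells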
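Fluorescence-quenching assay with 15 nM Sfp, 5 uM rhodamine-CoA and 12.5 uM BHQ-2-labelled ybbR peptide in pH 7.6 Hepes/MgCl2 buffer. Enzyme was pre-incubated with compound for 15 min at room temperature. Rate was taken from the 30-min fluorescence change (525/598 nm).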
HP1b binding inh: HTS for Inhibitors of HP1-beta Chromodomain Interactions with Methylated Histone Tails; Chromobox protein homolog 1 (Homo sapiens), P83916; AlphaScreen HP1-beta / biotin-H3K9me3 peptide binding; Potency, µM (doses to about 114 µM), without a hit: at the highest dose activity change, negative = inhibition, hits mostly inhibitors; 390,000 tested, 0.56% active; also: nearly all actives have a fitted effect of over 70% in size
Target sequence (P83916 whole entry, looked up): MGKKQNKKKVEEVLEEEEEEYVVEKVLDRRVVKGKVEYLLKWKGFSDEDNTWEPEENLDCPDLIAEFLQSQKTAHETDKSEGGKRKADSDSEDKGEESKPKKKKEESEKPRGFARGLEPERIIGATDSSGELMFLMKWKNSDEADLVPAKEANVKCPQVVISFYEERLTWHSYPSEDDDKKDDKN
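Compound inhibition of the preformed complex between 50 nM HP1-beta and 50 nM biotinylated H3K9me3 peptide was read by AlphaScreen. Buffer was PBS pH 7.4 with 0.01% Tween-20. Incubations ran 30 min at room temperature, with 10 ug/mL donor/acceptor beads.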
BAZ2B block: qHTS Assay for Inhibitors of BAZ2B | 360,000 tested, 4.4% active | Potency, µM (doses to about 114 µM), inactives show at the highest dose activity change, negative = inhibition, hits mostly inhibitors | AlphaScreen BAZ2B-H3K14Ac peptide displacement; also: % is scaled to controls: 0 for no effect and ±100 for the full control effect; nearly all actives have a fitted effect of over 60% in size
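Protein-peptide AlphaScreen: BAZ2B 50 nM, b-H3K14Ac 50 nM, 1x PBS pH 7.4 + 0.01% Tween-20. Preincubation 30 min RT; cpd 30 min RT (top 110 uM); beads 20 min RT, light-protected.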
TDP1 inh: qHTS Assay for Inhibitors of Tyrosyl-DNA Phosphodiesterase (TDP1). Tyrosyl-DNA phosphodiesterase 1 (Homo sapiens), Q9NUW8. recombinant TDP1, AlphaScreen DNA substrate cleavage. Potency, µM (doses to about 130 µM), without a hit: at the top dose activity change, negative = inhibition, most hits filed as inhibitors. 350,000 tested, 0.28% active; also: % is scaled to controls: 0 for no effect and ±100 for the full control effect; nearly all actives have a fitted effect of over 40% in size
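AlphaScreen read-out: signal falls as enzyme removes the 3' tyrosine-FITC from a 5'-biotinylated DNA oligo (15 nM, 5 min, RT). Enzyme was E. coli-made recombinant Tdp1 at 1 nM, exposed to compound for 15 min beforehand; beads 10 ug/ml, 10 min.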
An asterisk follows results filed as active; ! = not confirmed by another sample; [ ] = another dose, or the depositor's remark. Calls follow the shape of the dose curve; as a rule, active = well fitted curve in the direction sought with a large enough effect; inconclusive = small, poorly fitted or top-dose-only effect, or another doubt; inactive = no such curve, though single readings can be large; an effect the other way counts as inactive or inconclusive. Potency is read from the fitted curve at half-maximal effect.

Cc1oc(C)c(C(=O)Nc2ccccc2)c1C was read as Sfp PPTase inh 0% and TDP1 inh 24%.
Screening CCOc1ccc(CCNC(=O)c2cnc3sc(N4CCC(C)CC4)nn3c2=O)cc1 returned G9a inh -5%[59 µM], JMJD2A Tudor inh -4%, HP1b binding inh 28%, BAZ2B block 1% and TDP1 inh -5%.
Screening Cc1ccccc1N(CC(=O)NCc1ccco1)C(=O)CCC(=O)Nc1nccs1 returned G9a inh 6%, JMJD2A Tudor inh -4%, Sfp PPTase inh 18%, HP1b binding inh 20%, BAZ2B block -3% and TDP1 inh 1%.
`O=C(O)/C=C\C(=O)Nc1ccccc1C(=O)N1CCC(O)(c2ccc(Cl)cc2)CC1` gave JMJD2A Tudor inh 1% and HP1b binding inh 78%.
Screening O=C(NCCc1nc2ccccc2n1CCOc1ccccc1)C1CCCCC1 returned JMJD2A Tudor inh -12%[57.1 µM], HP1b binding inh 23%[57 µM] and TDP1 inh 1%.
`O=C(Oc1ccc(F)cc1)c1ccc2c(=O)n3c(nc2c1)CCC3` gave G9a inh 50µM*, JMJD2A Tudor inh -12%, HP1b binding inh 19%, BAZ2B block -1% and TDP1 inh -5%.
Screening COc1ccc(NC(=O)CSc2ccc3c4c(cccc24)C(=O)c2ccccc2-3)cc1 returned G9a inh -6%, JMJD2A Tudor inh -11%, Sfp PPTase inh 40µM*, HP1b binding inh 12%, BAZ2B block 2% and TDP1 inh 4%.
For C[C@@H]1OC2C3=C(C(=O)[C@H]4O[C@@H]4[C@H]3O)[C@@H]1[C@H]1[C@H](C)OC=C3[C@H](O)[C@H]4O[C@H]4/C(=N\OCc4ccccc4)[C@@]321 the results were Sfp PPTase inh 5% and TDP1 inh 2%[21 µM].
For CCOC(=O)c1ccc(N=Nc2c(C)c(C#N)c(O)[nH]c2=O)cc1 the results were G9a inh inconclusive, JMJD2A Tudor inh inconclusive, Sfp PPTase inh 2%, HP1b binding inh 20%, BAZ2B block inconclusive and TDP1 inh 7%.
CC(c1ccccc1)n1c(-c2ccc(C(C)(C)C)cc2)n[nH]c1=S (stereo not drawn) was read as G9a inh 32µM*, JMJD2A Tudor inh inconclusive, Sfp PPTase inh 10%, HP1b binding inh 13%, BAZ2B block inconclusive and TDP1 inh 6%.
`C=CCn1c(CCC(O)COCCCCC)n[nH]c1=S` (stereo not drawn) gave G9a inh 28µM*, JMJD2A Tudor inh 20µM*, Sfp PPTase inh inconclusive, HP1b binding inh -14%, BAZ2B block -20% and TDP1 inh 3%.
For Cc1ccc(NC(=S)c2nc3ccccc3[nH]2)c(C)c1 the results were G9a inh inconclusive, JMJD2A Tudor inh inconclusive, Sfp PPTase inh -1%, HP1b binding inh inconclusive, BAZ2B block 28µM* and TDP1 inh 8%.
COc1cccc(CNCc2ccccc2Br)c1OC was read as G9a inh 16%[0.501 µM], JMJD2A Tudor inh 1.6µM*, Sfp PPTase inh 13%, HP1b binding inh inconclusive and BAZ2B block inconclusive.
COc1cccc(CNC(=O)Cn2c(=O)cc(C)c3c(C)nn(C)c32)c1OC was read as G9a inh 8%[59 µM], JMJD2A Tudor inh -9%, HP1b binding inh 46%, BAZ2B block -11% and TDP1 inh -1%.
Screening Cn1nnnc1Sc1ncnc2scc(-c3ccccc3C#N)c12 returned JMJD2A Tudor inh -14%.
For c1ccc(CCNc2ccc3nncn3n2)cc1 the results were G9a inh -38%, JMJD2A Tudor inh -19%, Sfp PPTase inh -14%, HP1b binding inh 24%, BAZ2B block 16% and TDP1 inh 7%.
Screening CCOc1ccc(C(=O)Nc2cc(-c3nc4ccccc4[nH]3)ccc2Cl)cc1[N+](=O)[O-] returned G9a inh inconclusive, JMJD2A Tudor inh 79µM*, Sfp PPTase inh inconclusive, HP1b binding inh 0% and BAZ2B block -11%.
For O=C(O)c1ccccc1C(=O)Nc1cccc([N+](=O)[O-])c1 the results were G9a inh -6%, JMJD2A Tudor inh -6%, Sfp PPTase inh 14%, HP1b binding inh 38%, BAZ2B block 3% and TDP1 inh 4%.
`O=C(O)c1ccc(NCc2nc3ccccc3n2Cc2ccccc2)cc1` gave G9a inh 1%, JMJD2A Tudor inh -9%, Sfp PPTase inh 18%, HP1b binding inh 39% and BAZ2B block 50µM*.
Screening CN1CCCCC1CCN1c2ccccc2Sc2ccc(S(C)=O)cc21 (stereo not drawn) returned G9a inh 5.6µM*!, JMJD2A Tudor inh -20%, Sfp PPTase inh -13%, HP1b binding inh 14%, BAZ2B block -21% and TDP1 inh 4%.
`CCn1c(SCC(=O)c2ccc(O)c(O)c2)nnc1-c1ccc(C)cc1` gave G9a inh 10%[2.33 µM], JMJD2A Tudor inh 28µM*, Sfp PPTase inh -16%, HP1b binding inh -10%, BAZ2B block inconclusive and TDP1 inh -4%.
Screening CCC1=NNc2cccc3c(OC)ccc1c23 returned G9a inh 25µM*, Sfp PPTase inh 32µM* and BAZ2B block 28µM*.
For COc1ccc(NC(=O)CN(C)C2CCS(=O)(=O)C2)cc1 (stereo not drawn) the results were G9a inh -13%[12.7 µM], JMJD2A Tudor inh -23%, HP1b binding inh 35%, BAZ2B block 26% and TDP1 inh 1%.
CCOc1ccccc1OCC(=O)Nc1ccc(N2CCOCC2)cc1N1CCOCC1 was read as G9a inh 56µM*, JMJD2A Tudor inh inconclusive, HP1b binding inh -8%, BAZ2B block -35% and TDP1 inh -4%.
